Composite z-score and z-score data for five molecules are collected here from PubChem BioAssay.

Active and inactive are the calls of the source.

Assay [1] in a line: binders of probe aFSTL3 on microarray, primary screen, stem cell growth factor project, biochemical, small-molecule microarray, fluorescence 635/667 (AID 1064).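 Further: measures binding of the biotinylated anti-FSTL3 antibody to printed compounds.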 Particulars: higher = more signal.
Assay [2] is described as follows: binders from COS7 lysate, DM2A8 probe, primary screen, torsin A project, cell lysate, small-molecule microarray, fluorescence 635/667 (AID 1065). Particulars: higher = more signal, COS7 lysate expressing mutant human TOR1A.
Assay [3] is described as follows: binders of probe aFGF2 on microarray, primary screen, stem cell growth factor project, biochemical, small-molecule microarray, fluorescence 635/667 (AID 1067).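 Further: measures binding of biotinylated aFGF2 protein to printed compounds on slides; z-score merges feature fluorescence and signal-to-noise across triplicate slides.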 Particulars: higher = more signal.
Assay [4] in a line: binders of probe aFGF10 on microarray, primary screen, stem cell growth factor project, biochemical, small-molecule microarray, fluorescence 635/667 (AID 1071).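 Further: score merges 667 nm spot intensity and signal to noise from triplicate slides.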 Particulars: higher = more signal.
The target of assay [5] is Neurogenic locus notch homolog protein 2 (Homo sapiens) (UniProt Q04721). In words: Notch2 binders on small-molecule microarrays, primary screen, biochemical, small-molecule microarray, 635 nm fluorescence, stem cell growth factors (AID 1073). Particulars: Notch2 binding, higher = more signal.
Sequence of Neurogenic locus notch homolog protein 2 (Homo sapiens) (Q04721 whole entry, looked up, canonical isoform): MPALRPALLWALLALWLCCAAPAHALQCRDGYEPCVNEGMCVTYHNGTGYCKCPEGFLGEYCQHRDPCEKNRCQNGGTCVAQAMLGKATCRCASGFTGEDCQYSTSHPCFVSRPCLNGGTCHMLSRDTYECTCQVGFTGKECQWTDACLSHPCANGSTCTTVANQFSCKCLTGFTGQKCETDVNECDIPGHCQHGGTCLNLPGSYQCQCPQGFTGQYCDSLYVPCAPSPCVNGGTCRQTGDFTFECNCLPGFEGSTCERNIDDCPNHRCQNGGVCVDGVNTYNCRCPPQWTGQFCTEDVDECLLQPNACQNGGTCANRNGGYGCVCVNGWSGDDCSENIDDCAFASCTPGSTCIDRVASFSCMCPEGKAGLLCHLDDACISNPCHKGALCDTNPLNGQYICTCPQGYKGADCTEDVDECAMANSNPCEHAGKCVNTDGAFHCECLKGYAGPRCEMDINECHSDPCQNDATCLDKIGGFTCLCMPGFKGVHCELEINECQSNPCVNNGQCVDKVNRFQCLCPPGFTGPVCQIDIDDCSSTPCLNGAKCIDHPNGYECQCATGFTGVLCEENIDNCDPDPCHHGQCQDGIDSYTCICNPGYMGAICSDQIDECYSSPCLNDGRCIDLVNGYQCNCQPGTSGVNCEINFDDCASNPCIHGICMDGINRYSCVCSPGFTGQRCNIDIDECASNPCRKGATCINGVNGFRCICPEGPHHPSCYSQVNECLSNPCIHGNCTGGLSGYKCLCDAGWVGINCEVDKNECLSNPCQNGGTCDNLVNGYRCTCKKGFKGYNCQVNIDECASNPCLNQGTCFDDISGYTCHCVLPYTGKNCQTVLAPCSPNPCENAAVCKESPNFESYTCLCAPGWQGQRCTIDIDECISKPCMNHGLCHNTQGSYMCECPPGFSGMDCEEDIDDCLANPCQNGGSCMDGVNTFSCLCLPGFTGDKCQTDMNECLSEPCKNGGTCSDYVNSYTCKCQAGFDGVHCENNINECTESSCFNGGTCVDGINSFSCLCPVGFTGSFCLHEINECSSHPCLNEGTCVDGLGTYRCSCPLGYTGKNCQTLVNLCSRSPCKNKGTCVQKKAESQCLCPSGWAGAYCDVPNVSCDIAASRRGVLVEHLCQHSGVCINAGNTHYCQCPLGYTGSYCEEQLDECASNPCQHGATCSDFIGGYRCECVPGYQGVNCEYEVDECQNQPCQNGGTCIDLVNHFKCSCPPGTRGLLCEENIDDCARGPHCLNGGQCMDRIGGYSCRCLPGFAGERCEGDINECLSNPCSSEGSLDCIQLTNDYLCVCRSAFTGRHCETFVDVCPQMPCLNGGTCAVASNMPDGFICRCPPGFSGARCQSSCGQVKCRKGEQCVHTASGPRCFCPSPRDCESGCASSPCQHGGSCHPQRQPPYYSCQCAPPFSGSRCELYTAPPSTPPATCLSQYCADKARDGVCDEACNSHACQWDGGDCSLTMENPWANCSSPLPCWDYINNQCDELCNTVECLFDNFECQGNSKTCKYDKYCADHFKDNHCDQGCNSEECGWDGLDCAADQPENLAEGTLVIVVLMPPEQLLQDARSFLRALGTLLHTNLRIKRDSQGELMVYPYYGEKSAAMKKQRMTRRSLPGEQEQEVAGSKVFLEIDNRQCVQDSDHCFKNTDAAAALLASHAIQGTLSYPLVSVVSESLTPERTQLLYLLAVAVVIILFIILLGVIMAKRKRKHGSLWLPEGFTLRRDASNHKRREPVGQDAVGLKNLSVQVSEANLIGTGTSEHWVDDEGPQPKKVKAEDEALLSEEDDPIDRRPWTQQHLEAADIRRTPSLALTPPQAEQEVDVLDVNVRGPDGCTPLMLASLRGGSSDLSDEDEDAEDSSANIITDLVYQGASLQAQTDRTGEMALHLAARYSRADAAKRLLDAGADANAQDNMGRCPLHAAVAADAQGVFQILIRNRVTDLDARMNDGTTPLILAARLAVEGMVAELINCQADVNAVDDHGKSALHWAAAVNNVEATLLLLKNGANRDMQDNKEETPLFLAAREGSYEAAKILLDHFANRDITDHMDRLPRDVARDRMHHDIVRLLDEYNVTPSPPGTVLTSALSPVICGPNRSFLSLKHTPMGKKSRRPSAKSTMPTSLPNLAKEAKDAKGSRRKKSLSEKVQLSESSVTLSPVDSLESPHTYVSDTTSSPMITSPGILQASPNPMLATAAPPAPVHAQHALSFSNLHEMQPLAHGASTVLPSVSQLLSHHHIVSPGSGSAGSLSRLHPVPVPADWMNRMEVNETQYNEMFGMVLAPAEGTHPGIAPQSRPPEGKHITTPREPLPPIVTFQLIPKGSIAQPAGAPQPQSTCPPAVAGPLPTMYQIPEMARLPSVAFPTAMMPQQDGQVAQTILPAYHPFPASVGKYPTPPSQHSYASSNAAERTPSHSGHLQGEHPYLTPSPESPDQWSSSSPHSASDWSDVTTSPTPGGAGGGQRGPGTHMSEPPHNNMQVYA
Assay [6] addresses Pro-neuregulin-1, membrane-bound isoform (Homo sapiens) (UniProt Q02297). Description: NRG1 binders on small-molecule microarrays, primary screen, psychiatric disease protein project, biochemical, small-molecule microarray, fluorescence 635/667 (AID 1075).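 Further: score combines 667 nm spot fluorescence with signal to noise.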 Particulars: NRG1 binding, 635 nm fluorescence, higher = more signal.
The test system of assay [7] is Neuregulin-1 EGF-like domain. Description: binders of neuregulin-1 EGF-like domain, primary screen, biochemical, small-molecule microarray, 635 nm fluorescence (AID 1081).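 Further: binding of the protein to compounds printed on small-molecule microarray slides.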 Particulars: small-molecule microarray binding, higher = more signal.
Assay [8] in a line: FRG1 promoter luciferase signal modulators, primary screen, FRG1 inhibition for FSHD, cell-based, C2C12 myotubes, firefly/Renilla luciferase, luminescence (AID 1084). Particulars: higher = more signal, called active from +8 up or from −8 down.
Assay [9] is described as follows: binders of probe aFST on microarray, primary screen, stem cell growth factor project, biochemical, small-molecule microarray, fluorescence 635/667 (AID 1086).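 Further: score merges 667 nm fluorescence with signal-to-noise of each printed compound spot.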 Particulars: higher = more signal.
Assay [10] is described as follows: binders of probe aHhip on microarray, primary screen, stem cell growth factor project, biochemical, small-molecule microarray, fluorescence 635/667 (AID 1087).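 Further: score merges spot fluorescence at 667nm with spot signal to noise ratio.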 Particulars: higher = more signal.
The test system of assay [11] is PRMT1 (protein arginine N-methyltransferase 1). Description: PRMT1 binders on small-molecule microarrays, primary screen, biochemical, small-molecule microarray, 635 nm fluorescence (AID 1088).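 Further: binding of Prmt1 protein to compounds spotted on small-molecule microarray slides.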 As to conditions: small-molecule microarray binding, higher = more signal.
Assay [12] in a line: yeast growth modulation, basal conditions, primary screen, YJM789 clinical isolate, OD600, 24 h (AID 1089).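 Further: growth of clinical yeast isolate S. cerevisiae YJM 789 seeded 1000 cells per well; test concentration not given here.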 Particulars: S. cerevisiae YJM789 growth, higher = more signal, called active from +8 up or from −8 down.
Assay [13] can be described thus: fission yeast growth modulation, primary screen, strain 972, OD600, 24 h, no modulator (AID 1090).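 Further: basal condition with compound alone and no growth modifier present; test concentration not given here.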 Particulars: S. pombe 972 growth, higher = more signal, called active from +8 up or from −8 down.
The nature of assay [14]: S. cerevisiae growth modulation with rapamycin, primary screen, strain BY4716, OD600, 96 h (AID 1091). Further: test concentration not given here. Particulars: higher = more signal, called active from +8 up or from −8 down.
For assay [15], the target named is Torsin-1A-interacting protein 2 (Homo sapiens) (UniProt Q8NFQ8). Description: LULL1 binders on small-molecule microarray, primary screen, cell lysate, human LULL1 lysate, 635/667 nm fluorescence (AID 1092).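 Further: score merges per-feature 667 nm fluorescence with signal-to-noise.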 As to conditions: hLULL1 lysate binding, 635 nm fluorescence, higher = more signal.
Sequence of Torsin-1A-interacting protein 2 (Homo sapiens) (Q8NFQ8 whole entry, looked up): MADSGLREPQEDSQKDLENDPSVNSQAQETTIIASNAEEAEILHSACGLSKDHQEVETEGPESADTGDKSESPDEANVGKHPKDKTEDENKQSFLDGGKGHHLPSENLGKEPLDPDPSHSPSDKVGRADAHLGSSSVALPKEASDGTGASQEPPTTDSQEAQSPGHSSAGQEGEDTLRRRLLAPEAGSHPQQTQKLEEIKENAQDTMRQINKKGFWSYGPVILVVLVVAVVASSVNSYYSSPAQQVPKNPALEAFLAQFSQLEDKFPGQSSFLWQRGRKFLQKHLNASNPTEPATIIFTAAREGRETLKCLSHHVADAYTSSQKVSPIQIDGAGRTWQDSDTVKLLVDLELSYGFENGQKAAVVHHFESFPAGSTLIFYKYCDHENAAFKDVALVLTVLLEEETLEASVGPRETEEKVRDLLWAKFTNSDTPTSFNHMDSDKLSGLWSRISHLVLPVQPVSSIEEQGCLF
Assay [16] can be described thus: E. coli growth modulation, two-sided OD650, primary screen, E. coli filamentation project, strain DRC41, 24 h (AID 1093).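 Further: MC1000 strain lacking acrAB efflux and sulA so SOS filamentation is blocked; test concentration not given here.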 As to conditions: OD650, 24 h, higher = more signal, called active from +8 up or from −8 down.
Assay [17] is described as follows: small-molecule microarray binders of probe aLefty2, primary screen, biochemical, biotinylated probe, 635/667 nm fluorescence (AID 1094).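 Further: score merges spot fluorescence near 667 nm with spot signal-to-noise ratio.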 As to conditions: higher = more signal.
Assay [18] deals with Noggin (protein binding on small-molecule microarray). In words: Noggin binders on small-molecule microarray, primary screen, biochemical, 635/667 nm fluorescence (AID 1095).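 Further: score merges 667 nm feature fluorescence with signal to noise over triplicate slides.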 As to conditions: 635 nm fluorescence, higher = more signal.
Assay [19] concerns the target Neurogenic locus notch homolog protein 3 (Homo sapiens) (UniProt Q9UM47). In words: NOTCH3 binders on small-molecule microarray, primary screen, biochemical, 635/667 nm fluorescence (AID 1096). Particulars: NOTCH3 binding, 635 nm fluorescence, higher = more signal.
A short description of assay [20]: small-molecule microarray binders of probe aEGFR, primary screen, biochemical, biotinylated probe, 635/667 nm fluorescence (AID 1097).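 Further: probe is a biotinylated anti-EGFR antibody binding compounds printed on slides; score combines fluorescence near 667 nm and signal to noise of each spot.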 Particulars: higher = more signal.

Sequence of Pro-neuregulin-1, membrane-bound isoform (Homo sapiens) (Q02297 whole entry, looked up, the tested form may be a part, canonical isoform): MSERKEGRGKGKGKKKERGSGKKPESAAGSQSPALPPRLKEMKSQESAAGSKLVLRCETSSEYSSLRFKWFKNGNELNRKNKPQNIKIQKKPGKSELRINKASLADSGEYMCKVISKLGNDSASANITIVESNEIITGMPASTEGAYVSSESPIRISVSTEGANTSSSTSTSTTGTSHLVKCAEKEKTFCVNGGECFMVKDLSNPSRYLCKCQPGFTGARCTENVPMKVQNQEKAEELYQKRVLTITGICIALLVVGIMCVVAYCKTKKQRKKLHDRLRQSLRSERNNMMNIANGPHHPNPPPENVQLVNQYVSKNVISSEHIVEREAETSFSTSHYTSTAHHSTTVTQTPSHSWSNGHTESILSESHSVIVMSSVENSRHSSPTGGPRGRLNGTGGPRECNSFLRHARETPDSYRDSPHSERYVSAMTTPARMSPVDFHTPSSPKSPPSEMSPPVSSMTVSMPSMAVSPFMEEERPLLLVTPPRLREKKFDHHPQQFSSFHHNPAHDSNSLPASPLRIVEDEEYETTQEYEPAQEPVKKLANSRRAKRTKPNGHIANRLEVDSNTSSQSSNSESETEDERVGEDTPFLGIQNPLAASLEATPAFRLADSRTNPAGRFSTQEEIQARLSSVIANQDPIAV

Take `[N-]=[N+]=Nc1ccccc1[C@H]1OC(c2ccc(OCCCO)cc2)=N[C@@]1(Cc1ccccc1)C(=O)NCCN1CCOCC1`: the composite z-score in assay [1] came out at 0.701; in [2], 0.584; in assay [3] it was 0.178; in assay [4] it was 1.19; in assay [5] it was 1.65; in [6], 1.96. Besides, the composite z-score in assay [7] is 1.39; in assay [9], 1.66; in assay [10] it was -0.106; in assay [11], 1.57; in [15], 3.23; in assay [17], 0.363. Besides, the composite z-score in assay [18] came out at 1.36; in [19], 1.05; in [20] it was 0.688. The z-score is 0.0219 (inactive) in [8]; 0.0597 (inactive) in [12]; -1.75 (inactive) in [13]; 1.72 (inactive) in assay [14]; 1.06 (inactive) in [16].
`CC(C)N1C(=O)C[C@@](C(=O)O)(c2ccc([N+](=O)[O-])cc2)[C@H]1c1ccc(CO)cc1`: the composite z-score in assay [1] is 1; in assay [2], 0.208; in [3] it was -0.031; in assay [4] it was 0.117; in assay [5] it was -0.436; in [6] it was 0.425. Also, the composite z-score in assay [7] was 1.04; in [9] it was -0.322; in assay [10], 0.0373; in assay [11] it was 1.01; in assay [15] it was 2.72; in assay [17], 0.0511. The composite z-score in assay [18] was -1.13; in assay [19], 0.0599; in assay [20] it was -0.158. Moreover, the z-score in assay [8] was 0.161 (inactive); in [12], 0.548 (inactive); in assay [13] it was -0.996 (inactive); in assay [14], -0.265 (inactive); in assay [16], 1.27 (inactive).
On to `COc1cc2c(cc1O)C(c1ccc(CN3CCCC3)cc1)N(Cc1cc3c(cc1Br)OCO3)CC2` (stereo not given), for which the composite z-score is -0.373 in assay [1]; -0.311 in [2]; -0.0351 in [3]; 0.183 in [4]; 0.963 in assay [5]; 0.729 in assay [6]. Besides, the composite z-score is 0.784 in assay [7]; 0.296 in [9]; -0.201 in assay [10]; -0.137 in assay [11]; 0.502 in assay [15]; -0.0576 in assay [17]. The composite z-score in assay [18] is -0.244; in assay [19] it was 0.313; in assay [20], -0.176. For the same molecule, the z-score was 0.0296 (inactive) in assay [8]; -0.312 (inactive) in assay [12]; -6.22 (inactive) in assay [13]; -1.83 (inactive) in [14]; -3.03 (inactive) in assay [16].
As for `CC1=C2[C@@H](CCc3ccccc3)OB(O)C[C@@H]2[C@@H]2C(=O)N(Cc3ccccc3)C(=O)[C@@H]2C1`, the composite z-score was -0.575 in assay [1]; -0.0096 in assay [2]; -0.155 in assay [3]; 0.0928 in [4]; 0.529 in assay [5]; 0.0808 in [6]. In addition, the composite z-score was 1.02 in [7]; 0.0584 in [9]; -0.0618 in [10]; 0.433 in assay [11]; 1.24 in assay [15]; -0.116 in assay [17]. In addition, the composite z-score in [18] was 0.694; in [19] it was 0.57; in [20], -0.0381. The z-score in assay [8] is -0.0949 (inactive); in assay [12] it was -0.763 (inactive); in assay [13], -2.47 (inactive); in assay [14], -0.993 (inactive); in [16] it was -0.116 (inactive).
On to `CCCCCCCCCC(O)C1C=CC2C(=O)N(c3ccccc3)C(=O)C2N1Nc1cc(OC)c(OC)c(OC)c1` (stereo not given), for which the composite z-score in assay [1] is -0.0386; in [2], -0.666; in assay [3], 0.0166; in [4], 0.23; in [5], 0.45; in assay [6] it was 0.856. Also, the composite z-score in [7] was 0.487; in [9] it was 0.199; in assay [10], -0.13; in assay [11], 0.619; in assay [15], 2.23; in assay [17], -0.163. Further, the results for the composite z-score in assay [18], in [19] and in assay [20] were -0.344, 0.631 and -0.0978, respectively. The z-score is 0.393 (inactive) in assay [8]; 1.13 (inactive) in assay [12]; 0.441 (inactive) in assay [13]; -0.236 (inactive) in assay [14]; -3.91 (inactive) in [16].
